Test results from the supplement of paper PMC4723716.

System: Plasmodium falciparum NF54 gametocytes
Experiment: viability index relative to DMSO control (fraction); higher = less gametocyte killing
Conditions: gametocyte stage: Stage IV viability index; 12.5 µM; incubation time: 72 h
Method in brief: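 Each stage (I–V) of P. falciparum NF54 gametocytes was incubated with compound at 12.5 µM in 384-well plates, in 40 µl of serum-containing medium at 0.50% gametocytemia and 1.25% hematocrit, for 72 hr at 37°C under low oxygen. After 5 µl of 5 µM MitoTracker Red CMXRos was added for 20 min, 5 µl from each well was moved into 40 µl of 500 nM dye in serum-free medium and imaged across three fields after 30 min. The viability index is the gametocyte particle count divided by the plate mean of the solvent-only wells.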

Compound | viability index
CCOc1ccc(N2C(N)=NC(N)=NC2(C)C)cc1 | 0.959
COCCNC(=O)c1ccc(OC2CCN(Cc3ccc(F)c(F)c3)CC2)c(Cl)c1 | 0.979
CCOC(=O)c1cnc2c(C)cc(C)cc2c1Nc1ccc(OC)c(OC)c1 | 0.845
CN1CCN(c2ncnc3c2[nH]c2ccc(Cl)cc23)CC1 | 1.04
CCOC(=O)c1ccc2nc(-c3ccccc3)cc(O)c2c1 | 0.757
COc1ccc(-c2c(C)nn3c(N)c(C#N)cnc23)cc1OC | 0.0942
CCCCCn1c(=N)n(CC(O)COc2cccc(C)c2)c2ccccc21 (stereo unspecified) | 0.459
Cc1cc(Nc2cccc(F)c2)nc(NCc2ccccc2)n1 | 1.01
Cc1ccc(-c2cc3c(nn2)-c2ccccc2C3=O)cc1 | 0.897
CCOC(=O)C1=C(c2ccccc2)N=c2sc(=Cc3cc(C)n(-c4ccc(F)cc4)c3C)c(=O)n2C1c1cccc(OC)c1OC (stereo unspecified) | 0.839
CC1CCN(Cc2ccc(NC(=O)c3cc4ccc5cccnc5c4[nH]3)cc2)CC1 | 0.954
COc1cc(SC)ccc1C(=O)N1CCCC(C)C1 (stereo unspecified) | 1.16
O=C(Nc1ccc(N2CCN(Cc3ccccc3)CC2)cc1)c1cccs1 | 0.875
CCN(Cc1ccccc1)C1CCN(Cc2cc(Br)ccc2O)CC1 | 0.617
c1ccc2c(NCCc3c[nH]c4ccccc34)c3ccccc3nc2c1 | 0.687
CN(C)c1ccc(-c2nc3cc(N)ccc3[nH]2)cc1 | 0.939
N=c1c2ccccc2nnn1-c1cccc(C(F)(F)F)c1 | 0.785
O=C(Nc1cccc(-c2nc3ccccc3[nH]2)c1)c1cccc(NC(=O)c2ccco2)c1 | 0.857
COc1ccc2nc(N)nc(C)c2c1 | 0.959

Compound | viability index
CCOC(=O)c1cn(CC)c2cc(N(C)CCc3ccc(OC)c(OC)c3)c(F)cc2c1=O | 0.827
N=c1n(CCN2CCCCC2)c2ccccc2n1CC(=O)c1ccc(Cl)c(Cl)c1 | 0.886
Fc1ccc2[nH]c3c(NCCCN4CCOCC4)ncnc3c2c1 | 0.866
COc1ccc(C2c3ccc4ccccc4c3Oc3ncn(CCCn4ccnc4)c(=N)c32)cc1OC (stereo unspecified) | 0.547
CCCCc1ccc(NS(=O)(=O)c2cc3c4c(c2)CCN4C(=O)CC3)cc1 | 1.12
COc1ccc(C(=O)Nc2nonc2-c2ccc(OC)c(OC)c2)cc1Cl | 0.568
Cc1ccc(CN2CCC(C(=O)Nc3ccc(-c4cc5ccccc5[nH]4)cc3)CC2)o1 | 0.422
COc1ccc(Br)cc1C1Nc2ccc3ccccc3c2C2=C1C(=O)CC(c1ccccc1)C2 (stereo unspecified) | 0.939
CCCCC(O)(c1ccc(Cl)cc1)C(CN1CCOCC1)c1ccc(Cl)cc1 (stereo unspecified) | 0.763
COc1ccc(N2CCN(C(CNC(=O)CC(C)(C)C)c3ccc4c(c3)OCO4)CC2)cc1 (stereo unspecified) | 0.826
Cc1sc(NC(=O)c2ccccc2)c(C(c2cccs2)N2CCN(c3ccccc3)CC2)c1C (stereo unspecified) | 0.753
O=C(Nc1nc(-c2ccccn2)cs1)c1ccccc1Br | 0.158
CN(C)CCCNc1c2ccccc2nc2ccccc12 | 0.201
O=C(NCc1ccco1)C1CCN(S(=O)(=O)c2ccc(Cl)cc2)CC1 | 0.942
O=C(Nc1ccccc1O)c1ccc(-c2ccc(Cl)cc2Cl)o1 | 0.653
O=C(NC1CCN(Cc2ccccc2)CC1)c1cc2nc(-c3ccc(Cl)s3)cc(C(F)(F)F)n2n1 | 0.883
COc1cc2c(cc1OC)C1=NNC(=O)C1=NC(C)(C)C2 | 0.109
O=C(Nc1ccc(CN2CCOCC2)cc1)c1ccc(-c2cc(Cl)ccc2Cl)o1 | 1.04
CC(NCc1ccccc1)c1cc(Cl)ccc1O (stereo unspecified) | 0.574

Same assay, conditions: gametocyte stage: Stage V viability index; 12.5 µM; incubation time: 72 h

Compound | viability index
CCOc1ccc(N2C(N)=NC(N)=NC2(C)C)cc1 | 1.08
COCCNC(=O)c1ccc(OC2CCN(Cc3ccc(F)c(F)c3)CC2)c(Cl)c1 | 0.901
CCOC(=O)c1cnc2c(C)cc(C)cc2c1Nc1ccc(OC)c(OC)c1 | 0.978
CN1CCN(c2ncnc3c2[nH]c2ccc(Cl)cc23)CC1 | 0.935
CCOC(=O)c1ccc2nc(-c3ccccc3)cc(O)c2c1 | 1.12
COc1ccc(-c2c(C)nn3c(N)c(C#N)cnc23)cc1OC | 0.0769
CCCCCn1c(=N)n(CC(O)COc2cccc(C)c2)c2ccccc21 (stereo unspecified) | 0.221
Cc1cc(Nc2cccc(F)c2)nc(NCc2ccccc2)n1 | 0.429
Cc1ccc(-c2cc3c(nn2)-c2ccccc2C3=O)cc1 | 1.05
CCOC(=O)C1=C(c2ccccc2)N=c2sc(=Cc3cc(C)n(-c4ccc(F)cc4)c3C)c(=O)n2C1c1cccc(OC)c1OC (stereo unspecified) | 0.703
CC1CCN(Cc2ccc(NC(=O)c3cc4ccc5cccnc5c4[nH]3)cc2)CC1 | 0.769
COc1cc(SC)ccc1C(=O)N1CCCC(C)C1 (stereo unspecified) | 1.18
O=C(Nc1ccc(N2CCN(Cc3ccccc3)CC2)cc1)c1cccs1 | 1.15
CCN(Cc1ccccc1)C1CCN(Cc2cc(Br)ccc2O)CC1 | 0.659
c1ccc2c(NCCc3c[nH]c4ccccc34)c3ccccc3nc2c1 | 0.675
CN(C)c1ccc(-c2nc3cc(N)ccc3[nH]2)cc1 | 0.725
N=c1c2ccccc2nnn1-c1cccc(C(F)(F)F)c1 | 0.87
O=C(Nc1cccc(-c2nc3ccccc3[nH]2)c1)c1cccc(NC(=O)c2ccco2)c1 | 0.868
COc1ccc2nc(N)nc(C)c2c1 | 1.04

Compound | viability index
CCOC(=O)c1cn(CC)c2cc(N(C)CCc3ccc(OC)c(OC)c3)c(F)cc2c1=O | 0.923
N=c1n(CCN2CCCCC2)c2ccccc2n1CC(=O)c1ccc(Cl)c(Cl)c1 | 0.753
Fc1ccc2[nH]c3c(NCCCN4CCOCC4)ncnc3c2c1 | 0.78
COc1ccc(C2c3ccc4ccccc4c3Oc3ncn(CCCn4ccnc4)c(=N)c32)cc1OC (stereo unspecified) | 0.429
CCCCc1ccc(NS(=O)(=O)c2cc3c4c(c2)CCN4C(=O)CC3)cc1 | 1.07
COc1ccc(C(=O)Nc2nonc2-c2ccc(OC)c(OC)c2)cc1Cl | 0.736
Cc1ccc(CN2CCC(C(=O)Nc3ccc(-c4cc5ccccc5[nH]4)cc3)CC2)o1 | 0.396
COc1ccc(Br)cc1C1Nc2ccc3ccccc3c2C2=C1C(=O)CC(c1ccccc1)C2 (stereo unspecified) | 1.05
CCCCC(O)(c1ccc(Cl)cc1)C(CN1CCOCC1)c1ccc(Cl)cc1 (stereo unspecified) | 0.701
COc1ccc(N2CCN(C(CNC(=O)CC(C)(C)C)c3ccc4c(c3)OCO4)CC2)cc1 (stereo unspecified) | 0.727
Cc1sc(NC(=O)c2ccccc2)c(C(c2cccs2)N2CCN(c3ccccc3)CC2)c1C (stereo unspecified) | 0.545
O=C(Nc1nc(-c2ccccn2)cs1)c1ccccc1Br | 0.0989
CN(C)CCCNc1c2ccccc2nc2ccccc12 | 0.231
O=C(NCc1ccco1)C1CCN(S(=O)(=O)c2ccc(Cl)cc2)CC1 | 1.23
O=C(Nc1ccccc1O)c1ccc(-c2ccc(Cl)cc2Cl)o1 | 0.736
O=C(NC1CCN(Cc2ccccc2)CC1)c1cc2nc(-c3ccc(Cl)s3)cc(C(F)(F)F)n2n1 | 1.01
COc1cc2c(cc1OC)C1=NNC(=O)C1=NC(C)(C)C2 | 0.011
O=C(Nc1ccc(CN2CCOCC2)cc1)c1ccc(-c2cc(Cl)ccc2Cl)o1 | 1.04
CC(NCc1ccccc1)c1cc(Cl)ccc1O (stereo unspecified) | 0.923
